Measurements reported in PubChem BioAssay.
Calls of active or inactive are those of the source.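 Rule for the calls, unless noted: active = NADPH fluorescence slope more negative than the mean of all samples by about 3 SD, 99.7% confidence; inactive = the rest.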

What was measured:
[1] = inhibitors of TNFa-induced NFkB p65 translocation, primary screen, imaging, HUVEC, MLSMR starter and 10KST1 sets (AID 438;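 active = inhibition above 20% together with a positive visual image hit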;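 note: compound added about 3h40 before a 20 min TNFalpha stimulation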;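 for inhibition: signal is the nuclear over cytoplasmic p65 intensity ratio per well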); conditions: HUVEC TNFa-induced p65 nuclear translocation; cell count: measured here: nuclei count (cytotoxicity indicator), at 2.08 µM; inhibition: at 2 µM, stronger effect = higher value, 0% TNFa-plus-vehicle, 100% no-TNFa wells
[2] = inhibitors of mutant huntingtin aggregation, primary screen, imaging, exon1htt(103Q)mCFP cells, high-content imaging (AID 483;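 active = visual image review flags a hit and inhibition of aggregation exceeds 20%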;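 note: compound exposure lasted 3 days before fixation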;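 for nuclei count: percent of the per-plate median nuclei count of sample wells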); conditions: exon1htt(103Q)mCFP cell line, aggregate imaging, at 2 µM; inhibition of aggregation: stronger effect = higher value; nuclei count: measured here: cell count, toxicity
[3] = inhibitors of E-selectin induction by TNFa, primary screen, imaging, HUVEC, immunofluorescence, MLSMR starter and 10KST1 sets (AID 487;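 active = visually confirmed hit in the image check and inhibition above 20%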;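 for inhibition: signal is fraction of cell area covered by stained E-selectin grains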;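 for nuclei count: 100% = median nuclei count of all wells on the same plate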); conditions: HUVEC TNFalpha-induced E-selectin immunofluorescence imaging, at 2 µM; inhibition: stronger effect = higher value; nuclei count: measured here: cell number, toxicity
[4] = molecular target: Voltage-gated potassium channel subunit beta-2 (Rattus norvegicus) (UniProt P62483); experiment: KvBeta enzyme negative modulators, primary screen, biochemical, NADPH fluorescence (AID 622;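 active = fluorescence slope higher than the sample average by over 3 SD, cut at about -0.22 in these data, passing the limit was not always enough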;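 note: slope of raw intensity against log time taken from 70 to 1610 s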); conditions: recombinant KvBeta, 4-cyanobenzaldehyde reduction, at 10 µM, stronger effect = higher value
Sequence of Voltage-gated potassium channel subunit beta-2 (Rattus norvegicus) (P62483 whole entry, looked up): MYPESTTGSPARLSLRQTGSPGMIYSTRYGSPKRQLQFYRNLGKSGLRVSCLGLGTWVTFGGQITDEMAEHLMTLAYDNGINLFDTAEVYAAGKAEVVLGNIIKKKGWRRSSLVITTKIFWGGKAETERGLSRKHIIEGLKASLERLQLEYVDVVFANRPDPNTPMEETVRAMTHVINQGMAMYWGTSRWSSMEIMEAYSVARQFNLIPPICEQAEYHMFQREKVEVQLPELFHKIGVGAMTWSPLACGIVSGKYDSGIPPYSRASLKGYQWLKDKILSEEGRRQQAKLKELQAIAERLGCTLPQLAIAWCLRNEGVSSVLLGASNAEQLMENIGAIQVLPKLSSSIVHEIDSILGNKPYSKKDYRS

[5] = molecular target: Voltage-gated potassium channel subunit beta-2 (Rattus norvegicus) (UniProt P62483); experiment: KvBeta positive modulators, primary screen, biochemical, NADPH fluorescence (AID 623); conditions: Recombinant KvBeta, NADPH fluorescence decrease slope, 10 min; at 10 µM; stronger effect = lower value;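 note: fluorescence intensity change per second fitted from 20 to 320 s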
[6] = molecular target: Alpha-2C adrenergic receptor (Homo sapiens) (UniProt P18825); experiment: modulators of alpha2C/GIRK thallium flux, primary screen, cell-based, HEK293 alpha2C/GIRK1/2 (AID 624;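 active = fluorescence slope after compound addition differing from the mean of all screened samples at 99.7% confidence, in either direction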;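 note: slope of fluorescence ratio to pre-addition baseline per second over 15 to 24 s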); conditions: thallium flux BTC fluorescence, at 10 µM, actives lie on both sides
Sequence of Alpha-2C adrenergic receptor (Homo sapiens) (P18825 whole entry, looked up): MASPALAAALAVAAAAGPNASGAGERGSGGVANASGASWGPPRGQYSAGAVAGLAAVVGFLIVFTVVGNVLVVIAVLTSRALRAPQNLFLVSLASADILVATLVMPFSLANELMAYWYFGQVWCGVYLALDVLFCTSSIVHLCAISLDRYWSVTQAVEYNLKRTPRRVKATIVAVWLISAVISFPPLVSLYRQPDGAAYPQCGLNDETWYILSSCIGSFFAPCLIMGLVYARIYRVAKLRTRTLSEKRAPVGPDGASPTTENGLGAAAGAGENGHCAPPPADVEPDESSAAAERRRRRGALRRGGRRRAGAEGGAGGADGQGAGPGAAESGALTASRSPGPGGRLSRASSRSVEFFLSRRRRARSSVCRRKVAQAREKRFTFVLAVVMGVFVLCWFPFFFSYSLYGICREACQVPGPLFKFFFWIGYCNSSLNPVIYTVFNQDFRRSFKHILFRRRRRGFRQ

[7] = inhibitors of Sendai virus-induced IRF3 signaling, primary screen, TLR/RLR signaling modifier project, cell-based, Sendai virus stimulus, luciferase, 10K MLSCN set (AID 602276;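 active = inhibition at or above 50% at 10 µM; inactive = inhibition below 50%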;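 note: firefly luciferase from ISG56 promoter only with Renilla not read in this screen; 0% = Sendai virus plus DMSO and 100% = medium plus DMSO without virus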); conditions: HEK293 RL24 IRF3 luciferase reporter, at 10 µM, stronger effect = higher value
[8] = inhibitors of poly I:C-induced TLR3 signaling, primary screen, cell-based, poly I:C stimulus, luciferase, 10K MLSCN set (AID 602277;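 active = inhibition of the reporter signal at or above 50%; inactive = inhibition below 50%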); conditions: HEK293-TLR3 RL24 IRF3 luciferase reporter, at 10 µM, stronger effect = higher value

Row | Compound | cell count [1] | inhibition [1] | inhibition of aggregation [2] | nuclei count [2] [%] | inhibition [3] | nuclei count [3] [%] | fluorescence slope [4] | NADPH fluorescence slope [5] | slope [6] | inhibition [7] | inhibition [8]
1 | Cc1ccc2c(c1)sc1ncc(NC(=O)c3ccccc3)c(=O)n12 | 324 | 2.1% (inactive) | -14.3% (inactive) | 100 | -27.5% (inactive) | 110 | -0.58 (inactive) | 6.2e-06 (inactive) | 0.0047 (inactive) | -16.1% (inactive) | -38.4% (inactive)
2 | COc1ccc(CC(=O)Nc2ccc(OC)c(NC(=O)c3ccco3)c2)cc1 | 580 | 22% (active) | 4% (inactive) | 99.6 | -70.8% (inactive) | 146 | -0.417 (inactive) | 9.4e-05 (inactive) | 0.00901 (inactive) | -27.5% (inactive) | -49.2% (inactive)
3 | Cc1cc(NS(=O)(=O)c2ccc(NC(=O)COc3ccc(Cl)cc3)cc2)no1 | 361 | 0.4% (inactive) | -9.7% (inactive) | 118 | -54.3% (inactive) | 122 | -0.292 (inactive) | -6.7e-05 (inactive) | 0.00576 (inactive) | 13% (inactive) | 19.8% (inactive)
4 | CCOC(OCC)P(=O)(C(C)C)C(C)C | 491 | 6% (inactive) | -0.1% (inactive) | 93.4 | -53.6% (inactive) | 134 | -0.443 (inactive) | 4e-05 (inactive) | 0.00549 (inactive) | 17.5% (inactive) | 17.3% (inactive)
5 | Cc1cc(C(=O)CSc2nc3ccccc3n2CCC#N)c(C)n1Cc1cccs1 | 440 | 10.6% (inactive) | -70.3% (inactive) | 102 | -412% (inactive) | 158 | -0.32 (inactive) | -4.6e-05 (inactive) | 0.00574 (inactive) | 20.7% (inactive) | -7.47% (inactive)
6 | O=C1c2ccccc2C(Nc2ccc3c(c2)OCCO3)N1Cc1ccco1 (stereo not drawn) | 548 | -2% (inactive) | 17.5% (inactive) | 102 | -106% (inactive) | 132 | -0.589 (inactive) | -2.3e-05 (inactive) | 0.00424 (inactive) | 12.3% (inactive) | 7.32% (inactive)
7 | O=C(NCc1ccco1)c1cccc(-c2nnc(-c3ccccc3)o2)c1 | 320 | -6% (inactive) | 5.1% (inactive) | 122 | -78.1% (inactive) | 124 | -0.422 (inactive) | -6.2e-05 (inactive) | 0.00529 (inactive) | 18.5% (inactive) | -23.1% (inactive)
8 | O=C1NC(c2ccccc2)(C(F)(F)F)SC2=CCCCCN12 (stereo not drawn) | 415 | 12.1% (inactive) | 2% (inactive) | 98.6 | -14% (inactive) | 111 | -0.545 (inactive) | 5e-05 (inactive) | 0.00583 (inactive) | -3.83% (inactive) | 7.38% (inactive)
